Measured values taken from PubChem BioAssay (NCI).
Compounds without any hit were thinned out: in the full panel of roughly 83,000, 20% have a hit.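 96-well plates, one dose, 48 hours. Percent growth reported; active if below 10.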 Values without a mark were called inactive. Active and inactive are the calls of the source.

Tests used:
Assay in all cases: NCI-60 one-dose screen, 48 h (100 = growth as untreated, 0 = no growth, -100 = all killed)
NCI-H226 lung = details: 10 µM
NCI-H322M lung = details: 10 µM
HOP-62 NSCLC = details: 10 µM
NCI-H460 lung = details: 10 µM
NCI-H522 lung = details: 10 µM
A549/ATCC NSCLC = details: 10 µM
DU-145 prostate = details: 10 µM
K-562 leukemia = details: 10 µM
SF-539 CNS = details: 10 µM
M14 melanoma = details: 10 µM
HCT-15 colon = details: 10 µM
HT29 colon = details: 10 µM
SNB-19 CNS = details: 10 µM
U251 CNS = details: 10 µM
PC-3 prostate = details: 10 µM
LOX IMVI melanoma = details: 10 µM
MOLT-4 leukemia = details: 10 µM
SR leukemia = details: 10 µM
RPMI-8226 leukemia = details: 10 µM
MDA-MB-468 breast = details: 10 µM unless noted

SMILES	growth (NCI-H226 lung)	growth (NCI-H322M lung)	growth (HOP-62 NSCLC)	growth (NCI-H460 lung)	growth (NCI-H522 lung)	growth (A549/ATCC NSCLC)	growth (DU-145 prostate)	growth (K-562 leukemia)	growth (SF-539 CNS)	growth (M14 melanoma)	growth (HCT-15 colon)	growth (HT29 colon)	growth (SNB-19 CNS)	growth (U251 CNS)	growth (PC-3 prostate)	growth (LOX IMVI melanoma)	growth (MOLT-4 leukemia)	growth (SR leukemia)	growth (RPMI-8226 leukemia)	growth (MDA-MB-468 breast)
COc1ccc(Cc2nn(CC(=O)N/N=C/c3ccc([N+](=O)[O-])cc3)c(=O)c3c(C)noc23)cc1	70.6%	78.6%	39.6%	16.6%	76.1%	22.5%	88.4%	88.4%	34%	70.1%	83.7%	96.2%	59.6%	24.4%	69.8%	26.4%	90.2%	93.2%	81.5%	53.1%
COc1cc(C2CC(c3ccccc3)=Nc3c(N)nc(N)nc3N2)ccc1Oc1nc(NCCO)nc(N2CCOCC2)n1 (centres undefined)	92.5%	90.6%	106%	110%	97.7%	107%	115%	91.3%	97.5%	104%	99.4%	112%	89.8%	98.1%	101%	107%	91.3%	66%	104%	88%
COc1cc2oc(-c3cccc(C(=O)Nc4ccc(Cl)cc4)c3)cc(=O)c2c(OCCNC(=O)[C@@H](N)CO)c1OC	95.1%	55.3%	87.6%	40.2%	-27.9% (active)	102%	77%	-53.3% (active)	23.9%	-81.8% (active)	83%	37.3%	25%	-82.6% (active)	48.3%	-79.1% (active)	-40.4% (active)	-38.1% (active)	-23.4% (active)	-85.6% (active)
Fc1ccc(-c2csc(Nc3cccc(Nc4nc(-c5ccc(F)cc5)cs4)c3)n2)cc1	51.5%	60.1%	72.7%	40.4%	6.23% (active)	62.8%	67.7%	36%	70.9%	66.8%	52.5%	62.3%	70.2%	62.7%	35.2%	39.3%	46.4%	51.4%	49.5%	38.6%
O=C(c1ccccc1)c1ccc2nc(-c3ccccc3Br)[nH]c2c1	-27.8% (active)	-96.2% (active)	-46.6% (active)	-22.4% (active)	-74.9% (active)	-57.9% (active)	-76% (active)	-3.28% (active)	-96.1% (active)	-70.1% (active)	-37.7% (active)	-71.3% (active)	4.77% (active)	-94.7% (active)	-19.4% (active)	-94.6% (active)	-15.3% (active)	-22.8% (active)	-17.9% (active)	-57.2% (active)
O=C(CN1CCN(c2ncnc3c2cnn3-c2ccccc2)CC1)Nc1ccc(Cl)cc1	67.5%	78.9%	85.7%	53.3%	-83.1% (active)	67%	57.5%	42.4%	76.1%	59.4%	45%	63.4%	66.5%	66.7%	38.8%	39.9%	7.06% (active)	36.9%	44.4%	42.5%
CC1(C)CC[C@]2(C(=O)O)CC[C@]3(C)C(=CCC4[C@@]5(C)C[C@@H](O)[C@@H]6OC(c7cccc(F)c7)OC[C@@]6(C)C5CC[C@]43C)C2C1 (some centres undefined)	39.9%	34.2%	49.5%	27.6%	8.76% (active)	19.8%	36.7%	21.1%	70.2%	46%	23%	28.1%	45.7%	11.6%	32.1%	27.6%	18.5%	22.4%	21.1%	23.5%
COc1ccc(-n2c(SCC(=O)NNS(=O)(=O)c3ccccc3)nc3ccc(Cl)cc3c2=O)cc1	91%	98.1%	96.6%	115%	86.5%	106%	113%	99.5%	97.6%	104%	92%	114%	98.6%	101%	88.4%	87.2%	93.4%	78.9%	99%	102%
COc1cc(-c2nc3ccc(C)cc3[nH]2)ccc1OCc1nnc(-c2ccccc2Br)o1	65.3%	87.3%	73.7%	72.8%	64%	65.1%	80.7%	55.8%	24.4%	71.2%	36.4%	20%	73.9%	57.7%	56.1%	71.8%	41.2%	59.1%	30.1%	61.6%
Cc1ccc(S(=O)(=O)N2CCN(S(=O)(=O)c3oc(-c4ccccc4)nc3C#N)CC2)cc1	69.2%	84.8%	100%	76.2%	64.1%	74.7%	85.6%	66.1%	101%	84.8%	82.5%	80.2%	78.6%	84.4%	75%	8.41% (active)	56.8%	31.4%	74.7%	66.2%
C#C[C@]1(O)CC[C@H]2[C@@H]3CC=C4c5sc(Nc6cc(C)cc(C)n6)nc5CC[C@]4(C)[C@H]3CC[C@@]21C	13.8%	14.7%	6.05% (active)	-34.3% (active)	-79.9% (active)	9.23% (active)	12.9%	4.71% (active)	-66% (active)	-42.1% (active)	-69.5% (active)	-74.2% (active)	-39.1% (active)	-58.9% (active)	-4.36% (active)	-96% (active)	1.29% (active)	3.1% (active)	-16% (active)	
COc1ccc(Cc2nn(CC(=O)N/N=C/c3ccc(Br)cc3)c(=O)c3c(C)noc23)cc1	55.3%	62.6%	2.75% (active)	9.38% (active)	29.2%	6.92% (active)	55.4%	51.8%	13%	57.6%	63.8%	63.4%	21.6%	-27.7% (active)	43.9%	25.9%	63.2%	38.5%	55.4%	26.4%
CCOC(=O)C1=C(N)N(c2ccc(C)cc2)C2=C(C(=O)CC(C)(C)C2)C1c1ccccc1Br (centres undefined)	84.9%	99%	90.8%	53.5%	67.5%	80.9%	102%	50.6%	104%	83%	58.4%	62.5%	86.7%	80.7%	32.4%	88.8%	29.1%	65.7%	35.5%	77%
Cc1ccc(-c2nc(C#N)c(S(=O)(=O)N3CCN(S(C)(=O)=O)CC3)o2)cc1	85.6%	98.8%	95.6%	79.9%	-86.6% (active)	92.9%	68.7%	6.88% (active)	40.3%	22.6%	-74.5% (active)	-6.5% (active)	93.9%	78.7%	68.3%	-88.6% (active)	0.383% (active)	1.13% (active)	4.64% (active)	-68.5% (active)
C#C[C@]1(O)CC[C@H]2[C@@H]3CC=C4c5sc(Nc6ccc(N(C)C)cc6)nc5CC[C@]4(C)[C@H]3CC[C@@]21C	-43.2% (active)	42.5%	10.7%	7.37% (active)	-57.1% (active)	20.5%	-8.05% (active)	4% (active)	-75.7% (active)	-12.3% (active)	-37.5% (active)	-53.5% (active)	18.1%	-75% (active)	5.44% (active)	-80.3% (active)	-6.03% (active)	9.05% (active)	-42% (active)	-56.3% (active)
